Compound activity from PubChem.
Most compounds without a hit are left out; they make up all but 14% or so of the library.
CRE Fsk mod: modulators of forskolin-stimulated CRE signaling in CHO cells; CHO CRE-bla reporter (cAMP response element driving beta-lactamase), forskolin EC10, beta-lactamase ratio; Potency, µM (titrated, usually from 38.2 µM), for inactives: top-dose activity change, negative = inhibition, most hits filed as activators; hit rate 2.5% among 71,000; AID 662; active means well fitted activation curve with a large enough effect in the signal ratio, with a control signal flat, not every such curve was filed as active; inconclusive means small, poorly fitted or top-dose-only effect, or effect the other way, or a change in a side signal; the % refers to the signal ratio; further: potency means the concentration at half of the fitted maximal effect; % of control where 0% means no effect
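AC50 values, positive or negative, reflect shifts in EC10 NKH 477-induced CRE-bla reporter activity in CHO cells. Incubation lasted 3 h at 37 °C before CCF4 substrate (2 h, room temperature) and ratiometric 460/530 nm reading.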
HSD17B inh: blocks hydroxysteroid 17-beta dehydrogenase activity. Q99714. Potency, µM (top dose mostly 57.1 µM), inactives show at the top dose activity change, negative = inhibition, usual class: inhibitors. hit rate 7.6% among 75,000. recombinant HSD17B10, NADH fluorescence kinetic;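 further: the protocol describes HADH2 (HSD17B10) and not the HSD17B4 of the title; potency means the concentration at half of the fitted maximal effect; on the % scale 0 is the no-effect control and ±100 the full control effect; nearly all actives have a fitted effect of over 70% in size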
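20 nM HADH2, pH 9.0 Tris/Tween; cpd preinc 15 min RT; start w/ 1 mM NAD+ + 90 uM b-hydroxybutyryl-CoA; kinetic fluor ex360/em450 q30s x 4 min; delta last-first.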
4-MU autofl: compounds fluorescent in 4-MU spectral region. hit rate 11% among 59,000. max dye-equivalent concentration, M. compound autofluorescence, 340/450 nm, 4-MU equivalents; stronger effect = higher value; in the data active means max dye-equivalent concentration above about 10 nM; inconclusive means mostly about 1.1 nM to 9.6 nM
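Compounds in 100 mM Tris, pH 8.0, sat 15 min at room temperature before fluorescence was read at 340 nm excitation/450 nm emission; a per-plate six-point 4-MU standard curve converted signals to dye-equivalent concentration at each compound concentration.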
HADH2 inhib: inhibitors of human HADH2 dehydrogenase; Q99714; recombinant HADH2, NADH fluorescence, beta-hydroxybutyryl-CoA; Potency, µM (doses to about 57.1 µM), for the others: top-dose activity change, negative = inhibition, most hits filed as inhibitors; hit rate 3.4% among 73,000; AID 886; further: potency means the concentration at half of the fitted maximal effect; on the % scale 0 is the no-effect control and ±100 the full control effect; nearly all actives have a fitted effect of over 60% in size
Target sequence (Q99714 whole entry, looked up, one chain of several): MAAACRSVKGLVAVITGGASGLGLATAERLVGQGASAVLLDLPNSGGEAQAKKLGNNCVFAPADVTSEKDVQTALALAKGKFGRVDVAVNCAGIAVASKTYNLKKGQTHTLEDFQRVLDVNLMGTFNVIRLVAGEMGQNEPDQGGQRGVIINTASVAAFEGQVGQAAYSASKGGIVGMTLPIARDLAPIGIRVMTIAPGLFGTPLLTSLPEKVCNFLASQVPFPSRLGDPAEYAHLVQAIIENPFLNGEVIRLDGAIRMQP
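20 nM HADH2 + cpd, 15 min RT; add 1 mM NAD+/90 uM beta-hydroxybutyryl-CoA; kinetic fluorescence 360/450 nm, 4 min. Tris-HCl pH 9.0, 0.01% Tween-20.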
AID923: qHTS Assay for Allosteric/Competitive Inhibitors of Caspase-1: Spectroscopic Profiling in AFC Spectral Region. hit rate 1.1% among 75,000. Potency, µM (highest dose often 57.5 µM), inactives show top-dose fluorescence increase, actives largely listed as activators. AID 923, 2007. compound fluorescence, AFC spectral region (405/520 nm); further: potency means the concentration at half of the fitted maximal effect; 0% is about no effect
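Baseline compound fluorescence (AFC region, 405 nm ex/520 nm em) taken from the intercept of kinetic reads with 50 nM caspase-1 and 5 uM Ac-WEHD-AFC; normalized to an on-plate AFC standard curve; compounds titrated up to 57 uM.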
A350 autofl: A350 region autofluorescence; Compound autofluorescence, 340/450 nm, Alexa 350 dye-equivalents; stronger effect = higher value; max dye-equivalent concentration, M; hit rate 11% among 59,000; AID 590; in the data active means max dye-equivalent concentration above about 10 nM; inconclusive means mostly about 1.1 nM to 9.6 nM
* = called active by the depositor; [ ] = dose if it differs, or a comment. Unless noted, the call rests on the fitted dose curve; in most records, active means well fitted curve in the direction sought with a large enough effect; inconclusive means small, poorly fitted or top-dose-only effect, or another doubt; inactive means no such curve, though single readings can be large; an effect the other way counts as inactive or inconclusive.

How did CN(C)c1ccc(-c2cc(NCc3ccccc3)ncn2)cc1 do in these assays?
CRE Fsk mod: inconclusive; HSD17B inh: 32µM*; 4-MU autofl: 7.5e-08M*; HADH2 inhib: inconclusive; AID923: 0%; A350 autofl: 7.8e-08M*

How did CCC(/C=C/C(C)C1CCC2C3CC=C4CC(O)CC[C@@]4(C)C3CC[C@@]12C)C(C)C (some centres not stated) do in these assays?
HSD17B inh: -4%; AID923: 0%

What do the screens show for `CCC1(C)Cc2c(sc3nc(NC)n(C)c(=O)c23)CO1` (configuration not stated)?
CRE Fsk mod: inconclusive; HSD17B inh: inconclusive; 4-MU autofl: 1.8e-08M*; HADH2 inhib: 3%; AID923: -1%; A350 autofl: inconclusive

How did CCc1ccccc1N(C(=O)Cn1nnc2ccccc21)C(C(=O)NCCOC)c1ccco1 (configuration not stated) do in these assays?
CRE Fsk mod: -1%; HSD17B inh: 0%; 4-MU autofl: inactive; HADH2 inhib: -6%; AID923: 2%; A350 autofl: inactive

What do the screens show for `O=C(NC(Cc1ccccc1)C(=O)N1CCN(c2ccccn2)CC1)c1ccco1` (configuration not stated)?
CRE Fsk mod: -7%; HSD17B inh: 32µM*; 4-MU autofl: inactive; HADH2 inhib: 8%; AID923: -2%; A350 autofl: inactive

What do the screens show for `Cc1nnc(NC(=O)c2ccc3ccccc3c2)o1`?
CRE Fsk mod: inconclusive; HSD17B inh: -2%; 4-MU autofl: inconclusive; HADH2 inhib: -5%; AID923: 0%; A350 autofl: 1.3e-08M*

How did O=C(Cc1c[nH]c2ccccc12)NCc1ccc2c(c1)OCO2 do in these assays?
CRE Fsk mod: inconclusive; HSD17B inh: 8%; 4-MU autofl: inactive; HADH2 inhib: -13%; AID923: -2%; A350 autofl: inactive

Results for CC(=O)Nc1nc(-c2ccc(Br)s2)cs1 ?
CRE Fsk mod: 8%; HSD17B inh: 6%; 4-MU autofl: inactive; HADH2 inhib: -4%; AID923: 0%; A350 autofl: inactive

Results for Oc1c(Cl)cc(Cl)c2c1NCCC2 ?
CRE Fsk mod: 5%; HSD17B inh: 20µM*; 4-MU autofl: inactive; HADH2 inhib: 0.5µM*; AID923: 1%; A350 autofl: inactive

Results for CCOc1ccc2[nH]c(=O)c(CN(C(=O)N3CCOCC3)C3CC3)cc2c1 ?
CRE Fsk mod: -4%; HSD17B inh: inconclusive; 4-MU autofl: 3.2e-07M*; HADH2 inhib: -19%; AID923: 1%; A350 autofl: 2.8e-07M*

How did COc1cc(C2C(C(C)=O)=C(O)C(=O)N2c2ccc(Br)cn2)ccc1O (configuration not stated) do in these assays?
4-MU autofl: inactive; A350 autofl: inactive

Results for CN(C)C(=O)c1ccc(-c2cc(Nc3ccccc3)ncn2)cc1 ?
CRE Fsk mod: inconclusive; HSD17B inh: 3%; 4-MU autofl: inactive; HADH2 inhib: 13%; AID923: 2%; A350 autofl: inactive

Results for COc1ccc(C2=NOC(C(=O)Nc3ccc(C(C)=O)cc3)C2)cc1OC (configuration not stated) ?
CRE Fsk mod: inconclusive; HSD17B inh: -13%; 4-MU autofl: 2.3e-07M*; HADH2 inhib: -5%; AID923: 3%; A350 autofl: 2.3e-07M*

Results for Clc1ccc(C2=Nn3c(nnc3-c3cccnc3)SC2)s1 ?
CRE Fsk mod: 3%; HSD17B inh: -4%; 4-MU autofl: inactive; HADH2 inhib: -5%; AID923: 0%; A350 autofl: inactive

How did Cc1onc(-c2ccccc2)c1C(=O)N1CCc2ccccc21 do in these assays?
CRE Fsk mod: -15%; HSD17B inh: 4%; HADH2 inhib: 6%; AID923: 0%

Results for CN1CCN(c2ccncc2S(=O)(=O)N2CCN(C)CC2)CC1 ?
CRE Fsk mod: 12%[7.6 µM]; HSD17B inh: 2%[11.4 µM]; 4-MU autofl: inactive; HADH2 inhib: 1%[11.4 µM]; AID923: 4%[11.5 µM]; A350 autofl: inactive

How did COc1ccc(C2CC(=O)c3c(O)cc(O[C@H]4OC(COC5OC(C)C(O)C(O)[C@@H]5O)C(O)C(O)C4O)cc3O2)cc1O (some centres not stated) do in these assays?
HSD17B inh: 1%; AID923: -2%

How did COc1cccc2c1CCC1CC(=O)CC[C@@]21C (some centres not stated) do in these assays?
HSD17B inh: 1%; AID923: -4%

How did O=C(c1ccncc1)N1CCC[C@@]2(CCN(c3ccccc3)C2)C1 do in these assays?
CRE Fsk mod: -1%; HSD17B inh: 2%; 4-MU autofl: inactive; HADH2 inhib: 14%; AID923: 5%; A350 autofl: inactive

Results for O=C(N/N=C1/C[C@@H](O)[C@@H](O)[C@@H]2[C@@H]3C(=O)N(C[C@@H]4CCCO4)C(=O)[C@H]3CC[C@H]12)OCc1ccccc1 ?
HSD17B inh: 2%[11.4 µM]; HADH2 inhib: 4%[11.4 µM]; AID923: -3%[11.5 µM]

Results for CN1C(=O)CC[C@@H]1c1cccnc1 ?
CRE Fsk mod: inconclusive; HSD17B inh: 7%[25.6 µM]; 4-MU autofl: inactive; HADH2 inhib: -10%; AID923: 2%[25.7 µM]; A350 autofl: inactive

What do the screens show for `c1ccc(CNc2cc(-c3cccnc3)ncn2)cc1`?
CRE Fsk mod: 15%; HSD17B inh: 25µM*; 4-MU autofl: inactive; HADH2 inhib: -15%; AID923: 0%; A350 autofl: inactive

How did O=c1cnc2cnc(Oc3cccc(Cl)c3)nc2n1Cc1ccc(F)cc1 do in these assays?
CRE Fsk mod: -3%; HSD17B inh: -6%; 4-MU autofl: inactive; HADH2 inhib: -5%; AID923: 3%; A350 autofl: inactive

Results for Cc1cccc2cc(CN(CC3CCCO3)C(=O)c3ccco3)c(=O)[nH]c12 (configuration not stated) ?
CRE Fsk mod: 16%; HSD17B inh: 32µM*; 4-MU autofl: inconclusive; HADH2 inhib: -15%; AID923: 1%; A350 autofl: inconclusive

What do the screens show for `Cc1nc(=O)c(-c2ccccc2)c(C)n1CC1CCCO1` (configuration not stated)?
CRE Fsk mod: inconclusive; HSD17B inh: 144%; HADH2 inhib: 1%[11.4 µM]; AID923: -2%

What do the screens show for `CCOc1cc(C2CC(=O)N3CN(C4CCCCC4)CSC3=C2C#N)ccc1O` (configuration not stated)?
CRE Fsk mod: -11%; HSD17B inh: inconclusive; HADH2 inhib: 3.2µM*; AID923: 0%

How did O=CNc1ncn[nH]1 do in these assays?
CRE Fsk mod: 0%[7.6 µM]; HSD17B inh: 3%[11.4 µM]; 4-MU autofl: inactive; HADH2 inhib: -1%[11.4 µM]; AID923: -3%[11.5 µM]; A350 autofl: inactive

What do the screens show for `CN1CSC2=C(C#N)C(c3cccc(OCc4ccccc4)c3)CC(=O)N2C1` (configuration not stated)?
CRE Fsk mod: inconclusive; HSD17B inh: 25µM*; HADH2 inhib: 1.3µM*; AID923: 3%

Results for O=C(Nc1cnn(Cc2ccc(Cl)cc2Cl)c1)c1cc(-c2cccs2)on1 ?
CRE Fsk mod: 12%; HSD17B inh: 20µM*; 4-MU autofl: inactive; HADH2 inhib: -2%; AID923: 1%; A350 autofl: inactive

How did Cc1ccc(S(=O)(=O)Nc2ccccc2C(=O)c2ccc(C)c(C)c2)cc1 do in these assays?
CRE Fsk mod: 7%[7.6 µM]; HSD17B inh: inconclusive; 4-MU autofl: 3.3e-08M*; HADH2 inhib: 11%[11.4 µM]; AID923: -2%[11.5 µM]; A350 autofl: 3.7e-08M*
